Source: PubChem (National Center for Advancing Translational Sciences (NCATS))
In the library only some 2.3% were active in any assay of this set; here they are far more common.
Rango dissoc inh: qHTS Assay for Inhibitors of RanGTP induced Rango (Ran-regulated importin-beta cargo) - Importin beta complex dissociation. Biochemical FRET Rango-importin beta, RanGTP-induced dissociation. AID 540253, 2011. Snurportin-1 (Homo sapiens) + GTP-binding nuclear protein Ran (Homo sapiens) + Importin …. actives 0.071% (n = 340,000). Potency, µM (top dose mostly 46.1 µM); calls by dose curve; also: nearly all actives have a fitted effect of over 45% in size
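Two FRET readings bracket the reaction: one 5 min after compound meets Rango–importin beta, another 45 min after RanGTP-RCC1 (0.6 uM Ran, 0.2 uM RCC1, 2 mM GTP) is added. Only the second defines inhibition.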
Nrf2 ARE act: qHTS of Nrf2 Activators; AREc32 ARE-luciferase reporter (MCF7-derived line), luminescence, 24 h; Potency, µM (highest dose often 46.1 µM), usual class: activators; actives 0.31% (n = 410,000); also: nearly all actives have a fitted effect of over 65% in size
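Nrf2 activation is followed as ARE-luciferase induction in the AREc32 line after one day of compound treatment; luminescence is read with Steady-Glo.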
A549 tox: Nrf2 qHTS screen for inhibitors: counterscreen for cytotoxicity; actives 0.16% (n = 390,000); Potency, µM (top dose mostly 46 µM), most hits filed as inhibitors; AID 504648, 2011; A549 ARE-Fluc cells, CellTiter-Fluor viability, 18-24 h
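Cytotoxicity counterscreen: CellTiter-Fluor fluorescence was measured in A549 ARE_Fluc cells after 18-24 h of compound exposure in a concentration series. The subsequent BugLite luminescent read reports ARE-luciferase activity.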
Rango complex inh: qHTS Assay for Inhibitors of Rango (Ran-regulated importin-beta cargo) - Importin beta complex formation | Importin subunit beta-1 (Homo sapiens), Q14974 | Rango CFP/YFP FRET sensor + importin beta, 45 min | Potency, µM (doses to about 92.2 µM) | actives 0.031% (n = 340,000) | AID 540263, 2011; calls by dose curve; also: nearly all actives have a fitted effect of over 15% in size
Target sequence (Q14974 whole entry, looked up): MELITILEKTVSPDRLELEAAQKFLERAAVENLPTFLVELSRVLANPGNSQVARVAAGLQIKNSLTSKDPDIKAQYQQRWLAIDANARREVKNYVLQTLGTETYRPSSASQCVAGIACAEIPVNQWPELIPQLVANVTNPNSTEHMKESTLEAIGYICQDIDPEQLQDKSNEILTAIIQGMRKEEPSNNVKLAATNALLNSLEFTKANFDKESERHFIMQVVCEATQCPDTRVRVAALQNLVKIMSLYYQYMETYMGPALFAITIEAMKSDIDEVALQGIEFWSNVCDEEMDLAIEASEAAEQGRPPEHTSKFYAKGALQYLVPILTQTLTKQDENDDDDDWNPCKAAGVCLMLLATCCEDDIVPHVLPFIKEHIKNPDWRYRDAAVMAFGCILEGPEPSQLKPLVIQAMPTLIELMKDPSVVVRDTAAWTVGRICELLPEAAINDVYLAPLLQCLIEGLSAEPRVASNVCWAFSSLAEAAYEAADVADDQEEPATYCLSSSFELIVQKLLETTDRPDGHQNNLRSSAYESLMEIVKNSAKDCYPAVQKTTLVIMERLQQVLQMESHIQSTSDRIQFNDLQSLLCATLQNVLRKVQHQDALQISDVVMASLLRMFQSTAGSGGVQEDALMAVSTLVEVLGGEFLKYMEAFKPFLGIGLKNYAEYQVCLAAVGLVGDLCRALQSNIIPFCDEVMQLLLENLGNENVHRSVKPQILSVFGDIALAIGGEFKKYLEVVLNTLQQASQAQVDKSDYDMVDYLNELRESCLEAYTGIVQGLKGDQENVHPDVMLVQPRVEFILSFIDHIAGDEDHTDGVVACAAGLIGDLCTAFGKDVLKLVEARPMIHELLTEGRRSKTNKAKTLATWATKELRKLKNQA
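FRET biosensor (snurportin 1 IBB flanked by EYFP and cerulean), 50 nM, with compound 5 min, then 0.125 microM importin beta in PBS, 1 mM DTT, 0.02% Tween-20, 0.1% BSA. CFP/YFP ratio read after 45 min at room temperature; pre-read flags interference.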
Nrf2 block: Nrf2 qHTS screen for inhibitors; A549 ARE-Fluc reporter, luciferase luminescence, 18-24 h; Potency, µM (top dose mostly 46 µM), hits mostly inhibitors; actives 2.1% (n = 360,000); AID 504444, 2011; also: nearly all actives have a fitted effect of over 60% in size
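Concentration-response testing used A549 ARE_Fluc cells at 5000 cells/well. Following an 18-24 h compound incubation, viability was read by fluorescence (Ex 405/Em 525) and luciferase output by luminescence.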
Numbers stand for hits; - = inactive; ? = inconclusive; . = no result given; [ ] = another dose, or the depositor's remark. Unless noted, calls follow the shape of the dose curve; as a rule, active = well fitted curve in the direction sought with a large enough effect; inconclusive = small, poorly fitted or top-dose-only effect, or another doubt; inactive = no such curve, though single readings can be large; an effect the other way counts as inactive or inconclusive.

SMILES	Rango dissoc inh	Nrf2 ARE act	A549 tox	Rango complex inh	Nrf2 block
COc1ccccc1Nc1ccc(NC(=O)c2cccc([N+](=O)[O-])c2C)cc1	-	-	-	-	10µM
CC(=O)N1CCN(C(=O)CN2C(=O)NC(C)(c3ccc4ccccc4c3)C2=O)CC1 (centres undefined)	-	-	-	-	-
O=C(Nc1ccc2oc(-c3ccccc3)nc2c1)c1ccc2c(c1)OCCO2	-	-	?	-	9.2µM
COc1ccc(-n2cnc3c(sc4nc(N5CCOCC5)c5c(c43)CCCC5)c2=O)cc1	-	-	-	-	?
CCn1c(/C=C/c2ccccc2)nc2ccccc2c1=O	-	3.5µM	-	-	-
CCOc1ccc(NC(=S)N(CCc2c(C)[nH]c3ccccc23)Cc2cccnc2)cc1	-	-	-	-	-
CCCn1c(/C=N/Nc2nc3ccccc3[nH]2)nc2ccccc21	?	-[9.22 µM]	?	?	14.6µM
COc1ccc(CN(Cc2ccccc2)C(=O)c2ccc(OC)cc2O)cc1	.	.	-	.	-
CC(C)(C)OC(=O)CC(=O)NNC(=O)c1nc2ccccc2[nH]1	.	.	-	.	-
Cc1ccc(Nc2nc(N)nc(CSC(=S)N3CCN(c4ccccc4)CC3)n2)cc1	-	-	-	?	-
CC(C)CN(C(=O)COC(=O)C1CC1)c1c(N)n(Cc2ccccc2)c(=O)[nH]c1=O	-	-	-	-	-
C=C(C)Cn1c(N2CCN(c3ccc(OC)cc3)CC2)nc2c1c(=O)n(C)c(=O)n2C	-	-	-	-	23.1µM
CCn1c(CN2CCC(C)CC2)nc2cc(NC(=O)COc3ccc([N+](=O)[O-])cc3)ccc21	.	-	-	.	-
CCOP(=O)(OCC)c1nc(-c2ccc(Cl)cc2Cl)oc1N1CCCCC1	-	-	?	-	21µM
COc1ccc(C(=O)COC(=O)CN2C(=O)c3ccccc3C2=O)c(OC)c1	-	-	-	-	-
CSc1ccc(CN2CCN(C(=O)CC(C)C)CC2)cc1	-	-	-	-	25.9µM
CC(C)(C)c1cc(C(=O)NN)n(Cc2ccc(F)cc2)n1	-	-	-	-	-
CN(C)/C(CN1CCN(C=O)CC1)=C1\N=C(c2ccccc2)OC1=O	-	-	-	-	23µM
CCOc1cccc(CC(=O)N2CCc3c([nH]c4ccc(OC)cc34)C2c2ccc(F)cc2)c1OCC (centres undefined)	.	-	-	.	-
Cc1c(Cl)cccc1NC(=O)Nc1ccc2snnc2c1	.	-	?	.	21µM
FC(F)(F)c1nnc2c(Sc3ccc(Cl)cc3)nc3ccccc3n12	-	-	-	-	?
Cc1ccc(-n2nc3c(=O)n(C(C)C(=O)NCc4ccccc4C)nc(C)c3c2C)cc1 (centres undefined)	.	-	-	.	5.2µM
Cc1cccc(Cn2nnc3c2C(=O)c2ccccc2C3=O)c1	-	-	?	-	20.6µM
O=C(NCCc1nc2ccccc2n1CCO)C1CCCCC1	.	.	-	.	-
O=C(Nc1ccc2oc(-c3cccnc3)nc2c1)c1ccc(-c2ccc(OC(F)(F)F)cc2)o1	.	-	-	.	-
SMILES	Rango dissoc inh	Nrf2 ARE act	A549 tox	Rango complex inh	Nrf2 block
COc1ccc(CNC(=O)C/C(C)=N/NC(=O)c2ccc(OC)cc2OC)cc1	-	-	-	-	-
Cc1ccc(CCNC(=O)CN2CCN(Cc3ccc(Cl)cc3)C2=O)cc1	.	-	-	.	-
COc1ccccc1CCNC(=O)CNC(=O)c1ccc2ccccc2c1	-	-	-	-	-
CN(Cc1ccc(OC(F)F)cc1)C(=O)/C=C/c1ccc(S(=O)(=O)N2CCOCC2)cc1	-	-	-	-	23.1µM
CCOc1ccc(NC(=S)NC(=O)/C=C/c2ccc(OC)c(OC)c2)c([N+](=O)[O-])c1	-	-	?	-	21µM
CCN(CC)Cc1c(NC(=O)c2ccccc2)sc(C)c1C	-	11µM	-	-	-
Cc1ccc(SCc2ccc(C(=O)Nc3cc([N+](=O)[O-])ccc3C)cc2)cc1	-	-	-	-	15µM
C/C(=N\NC(=O)c1nnn(-c2nonc2N)c1CN1CCc2ccccc21)c1ccccc1O	-	-	-	-	11.6µM
CCOC(=O)N1CCc2c(sc3c2c(=O)n(Cc2ccccc2)c(=O)n3Cc2ccccc2F)C1	-	-	-	-	?
Cc1ccc(Cl)cc1-n1nnc(-c2nc(-c3ccc4c(c3)OCO4)no2)c1C	.	-	-	.	?
COC(=O)CCC(=O)OC1(C)C(=O)C2=CN(c3ccc(OC)cc3)C(c3ccc(OC)cc3)=CC2=C(Br)C1=O (centres undefined)	?	-	-	?	-
COc1ccc(C2NC(=O)N(C)C3=C2C(=O)N(c2cccc(C(=O)O)c2)C3)cc1 (centres undefined)	.	-	-	.	-
O=C(C#Cc1ccccc1)Nc1ccc(F)cc1	-	?	-	-	-
Cc1cc(C)nc(Nc2n[nH]c(-c3ccc(N)cc3)n2)n1	-	-	-	-	?
O=C(c1ccc2ccccc2c1)C1CCCN(S(=O)(=O)c2cccnc2)C1 (centres undefined)	-	-	-	-	21µM
CC(=O)Nc1ccc(NC(=O)CN(C)S(=O)(=O)c2ccc3c(c2)CCC(=O)N3)cc1	-	-	-	-	-
COc1ccc(-c2cc3ccccc3nc2N)cc1OC	-	-	-	-	16µM
COc1ccc(NC(=O)c2c(NC(=O)C(F)(F)F)sc3c2CCCCC3)cc1	.	-	?	.	1.8µM
CC(=O)c1ccc(N2CCN(C(=O)CCCc3nc4ccccc4s3)CC2)cc1	-	-	-	-	14.6µM
N#CC(c1ccc(F)cc1)c1ccc(C(=O)c2ccc(F)cc2)cc1 (centres undefined)	-	-	-	-	14.6µM
O=C(NC1CCOC1)c1cc(COc2cccc(C(F)(F)F)c2)on1 (centres undefined)	-	-	-	-	-
O=C(CSc1ccc(S(=O)(=O)N2CCCC2)cn1)Nc1ccc([N+](=O)[O-])cc1C(F)(F)F	-	-	-	-	-
COc1cc(/C=N/Nc2ccccc2[N+](=O)[O-])cc(OC)c1O	-	10µM	-	-	-
COc1ccc(-c2nn(C)c3sc(C(=O)Nc4cc(OC)c(OC)c(OC)c4)cc23)cc1OC	.	-	?	.	23µM
O=C(c1cc(COc2ccc3ncccc3c2)on1)N1CCCC(O)C1 (centres undefined)	-	-	-	-	?
Cc1cccnc1NC(=O)CNC(=O)c1cccs1	-	-	-	-	-
N#C/C(=C/c1ccc(N2CCCC2)c([N+](=O)[O-])c1)c1nc2ccccc2[nH]1	-	-	-	?	-
